This excerpt belongs to a sample that is enriched for hits.
ST2 IL33 inh: IL1RL1 inhibition; Q01638; 78,000 tested, 2.3% active; inhibition, % for hits at 17 µM; AlphaLISA ST2-Fc/biotin-IL-33 interaction, 1 h; in the data active = inhibition above about 30%
Target sequence (Q01638 whole entry, looked up): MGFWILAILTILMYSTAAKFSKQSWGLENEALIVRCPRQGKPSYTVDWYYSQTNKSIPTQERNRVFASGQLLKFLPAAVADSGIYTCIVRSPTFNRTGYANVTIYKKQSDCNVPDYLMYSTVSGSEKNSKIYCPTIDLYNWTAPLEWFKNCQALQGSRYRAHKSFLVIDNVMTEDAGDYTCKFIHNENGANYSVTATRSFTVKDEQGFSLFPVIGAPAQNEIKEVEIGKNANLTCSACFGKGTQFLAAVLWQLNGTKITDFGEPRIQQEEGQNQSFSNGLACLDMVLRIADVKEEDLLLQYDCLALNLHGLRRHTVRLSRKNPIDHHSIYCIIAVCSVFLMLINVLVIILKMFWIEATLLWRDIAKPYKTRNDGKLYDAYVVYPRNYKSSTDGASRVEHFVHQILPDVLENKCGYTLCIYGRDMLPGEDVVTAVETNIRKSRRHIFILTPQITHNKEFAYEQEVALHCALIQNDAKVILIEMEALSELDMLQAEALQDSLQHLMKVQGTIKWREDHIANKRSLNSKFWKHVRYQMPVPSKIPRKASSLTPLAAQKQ
* = called active by the depositor; i = inactive; ! = not active in a repeat.

SMILES | ST2 IL33 inh
Cc1cc(Cl)ccc1NC(=O)CSc1cccc2cccnc12 | i
O=C(CSc1nc2ccccc2s1)Nc1ccccc1 | i
CC(Oc1cccc(-c2cccc3cnccc23)c1)C(N)=O (stereo not given) | i
O=C(CO)Nc1cccc(NC(=O)CO)n1 | i
O=C(c1ccccc1)N1CC[C@H](O)[C@H]2CCCC[C@H]21 | i
CC1CC(C)CN(S(=O)(=O)c2cc(Cl)ccc2Cl)C1 (stereo not given) | i
CN1CCC2(CC1)CN(C(=O)c1nc3ccccc3[nH]1)CCN2C | i
COc1ccc(NC(=O)c2noc3c2CC(C(C)(C)C)CC3)c(OC)c1 (stereo not given) | i
O=C(O)c1ccc(O)c(C=Nc2ccc(Br)cc2)c1 | i
Cc1ccc(O)c(N=Cc2cccc([N+](=O)[O-])c2O)c1 | i
c1ccc2c(c1)[nH]c1nc(SCCCN3CCOCC3)nnc12 | i
O=C(CCCn1c(=O)[nH]c2ccsc2c1=O)NC1CCCCCCC1 | i
CCSC1=N/C(=C\c2ccc(C(=O)O)cc2)C(=O)S1 | i
O=C1NC(=O)N(c2cccc(F)c2)C(=O)/C1=C/c1cccn1-c1ccccc1 | i
Cc1ccc(S(=O)(=O)N2CCSC2c2ccccc2)cc1[N+](=O)[O-] (stereo not given) | i
O=C(CCN1C(=O)c2ccccc2C1=O)Nc1ccc(-c2ccccc2)cc1 | i
C=CCN1C(=O)NC(=O)/C(=C/c2cccc(OCc3ccccc3Cl)c2)C1=O | i
O=C1C(=Cc2cccn2-c2ccc(Cl)cc2)C(=O)c2ccccc21 | i
COc1ccc(N=c2oc3ccccc3cc2C(=O)Nc2ccc(C)cc2)cc1 | i
O=C(NCc1csc(-c2cnccn2)n1)c1cc2ccccc2s1 | i
COc1ccccc1OCCOc1ccccc1Cl | i
COc1ccc2c(=O)c(Oc3ccccc3)c(C(F)(F)F)oc2c1OC | i
Cc1cccc(NC(c2ccccc2)c2ccc3ccc(C)nc3c2O)n1 (stereo not given) | 36%*
COc1ccc(C2Oc3c(Br)cc(Br)cc3C=C2[N+](=O)[O-])cc1OC (stereo not given) | 56%*
CCN(CC)S(=O)(=O)c1ccc(C(=O)N2CCN=C2SCc2cc(C)ccc2C)cc1 | i
SMILES | ST2 IL33 inh
NC(=O)CO[C@@H]1CO[C@H]2[C@@H]1OC[C@@H]2Nc1nccc(-c2cccs2)n1 | i
CCC(C(=O)Nc1cccc(C)n1)c1ccccc1 (stereo not given) | i
O=C(Nc1nccs1)c1ccc2nc(-c3ccco3)c(-c3ccco3)nc2c1 | 30%*
CC(=O)NS(=O)(=O)c1ccc(NC(=O)CCCOc2ccccc2)cc1 | i
COc1ccccc1C(=O)Oc1ccc2c(c1)C(C)=CC(C)(C)N2 | i
CC(=O)c1cc2c(N)c(C(=O)c3ccc(Cl)cc3)sc2nc1C | 38%*
CC1(C)Cc2ccccc2-c2nnc(-c3ccccc3)n21 | i
C=CCc1ccc(OCCCNCc2ccco2)c(OC)c1 | i
Cc1ccc2c(C(=O)CN3CCOCC3)c(C)[nH]c2c1 | 32%*
COC(=O)C1=C(NC(=O)c2ccc(C(C)(C)C)cc2)CCS1 | 53%*
COc1ccc(OC)c(CNc2ccc3c(c2)ncn3C)c1 | 36%*!
C=CCC(CC=C)(NS(=O)(=O)c1ccc(NC(C)=O)cc1)c1ccccc1 | i
CC(CC#CCN1CCOCC1)OC(C)(C)C (stereo not given) | i
O=C(c1ccc([N+](=O)[O-])cc1)N1CCN(c2ccccc2F)CC1 | i
O=C(Cn1c(=O)n(-c2ccc(F)cc2)c(=O)c2ccccc21)NCC1CCCO1 (stereo not given) | i
Cc1ccsc1CN1CC(=O)N(c2ccc(Cl)cc2)C1=O | i
Nc1nc2n(n1)C(c1ccco1)CC(c1ccc(F)cc1)N2 (stereo not given) | i
CC1=NN(c2cccc(Cl)c2)C(=O)/C1=C\c1ccco1 | 44%*
CC(CCO)Nc1nc2c(c(=O)n(C)c(=O)n2C)n1Cc1ccccc1F (stereo not given) | i
Oc1c(Cl)c(Cl)c(O)c2nsnc12 | i
CN(C)C(=O)c1ccccc1C(=O)N(C)C | i
O=[N+]([O-])c1ccccc1-c1ccc(/C=C/c2ccncc2)o1 | 49%*
COc1ccc(NC(=S)N[C@H]2C[C@H]3C(=O)NC[C@@H](CCC(=O)NC4CC4)N3C2)cc1 | i
CC1=C(C(=O)OC2CCCCC2)C(c2cccc(F)c2)n2ncnc2N1 (stereo not given) | i
COc1ccc(C(=O)N(C)CC2CCN(CCc3ccc(Cl)cc3)CC2)c(OC)n1 | i
SMILES | ST2 IL33 inh
CCOc1ccccc1C1N(c2nccs2)C(=O)C2CCCN21 (stereo not given) | i
Cc1ccccc1Cn1c(-c2ccccc2F)nc2ccccc2c1=O | i
CCN1C(=O)C2(C(C#N)=C(N)Oc3n[nH]c(-c4ccccc4)c32)c2ccccc21 (stereo not given) | i
Cc1ccccc1NS(=O)(=O)c1ccc(NS(=O)(=O)c2ccc(F)cc2)cc1 | i
N#Cc1nc(COc2ccccc2Cl)oc1NCCCn1ccnc1 | 45%*
O=c1cc(-c2ccc(O)cc2)oc2c([C@@H]3O[C@H](CO)[C@@H](O[C@@H]4O[C@H](CO)[C@@H](O)[C@H](O)[C@H]4O)[C@H](O)[C@H]3O)c(O)cc(O)c12 | 50%*
Cc1cccc(Nc2c3c4c(cccc4n(C)c2=O)C(=O)c2ccccc2-3)c1 | i
COc1cc(OC)c(OC)cc1CN1CCN(c2ccccn2)CC1 | i
O=C(NCCCN1CCc2ccccc2C1)C1CCCN1c1nnc(N2CCCC2=O)s1 (stereo not given) | i
COCCN(CCOC)C(=O)[C@@H](C)C1CC[C@@]2(C)CC[C@H](NC(=O)c3ccncc3)[C@@H](C)[C@@H]2[C@H]1O (stereo not given in full) | i
C=CCN1C(=Nc2cccnc2)SCC1(O)c1ccc(C)cc1 (stereo not given) | 59%*
O=C1CCC(C(=O)N2CCSCC2)CN1Cc1ccccn1 (stereo not given) | i
O=C(O)CCC(=O)N1N=C(c2cccs2)CC1c1ccc(F)cc1 (stereo not given) | i
COc1cc(C2C(C(=O)OC3CCCCC3)=C(C)Nc3ncnn32)cc(OC)c1OC (stereo not given) | i
Oc1cccc(Oc2cccc(Oc3ccccc3)c2)c1 | i
O=C(NCc1ccc2c(c1)OCO2)C1CCC(=O)N1Cc1ccccc1Cl (stereo not given) | i
COc1cccc(NC(=O)CSc2nnc(Cc3ccccc3)n2C)c1 | 40%*
COc1ccccc1C1(CC(=O)N(C)Cc2cccc3ncccc23)CC(=O)N(C2CCCC2)C1=O (stereo not given) | i
CCC1CCCCN1C(=O)C1c2cc(OC)c(OC)cc2C(=O)N(C)C1c1ccc(OC)cc1 (stereo not given) | i
CCCOc1ccc2oc(=O)c3c(c2c1)CCCN3C(=O)CN1CCCC(C(=O)OCC)C1 (stereo not given) | i
CCn1cnc2cc(NCc3cccc(OC)c3)ccc21 | i
O=C(NC1CC(=O)N(CCc2ccccc2)C1)c1ccccc1-n1cccn1 (stereo not given) | i
CC(=O)Nc1ccc(S(=O)(=O)N(CC2C(C)C=C(C)CC2C)C2CCCCC2)cc1 (stereo not given) | 32%*
O=C(O)CCCN(Cc1ccccc1F)S(=O)(=O)c1ccc(Br)cc1 | i
Cc1nc2ccccc2c2c1C(=O)N(c1ccc3c(c1)OCO3)C2=O | 51%*
O=C(NC1CC1)C1C2C=CC3(CN(Cc4cccs4)C(=O)C13)O2 (stereo not given) | i
Oc1ccc(-c2[nH]ncc2Oc2ccccc2)c(O)c1 | i
Cn1c(=O)c2cc(S(=O)(=O)Nc3ccc(Br)cc3)ccc2n(C)c1=O | i

From PubChem
